Experimental data from the supplement of paper PMC11732987, “Enantioselective OTUD7B fragment discovery through chemoproteomics screening and high-throughput optimisation” (Communications Chemistry, 2025).

Experiments:
Test in all cases: log2 ratio of Biotin-Ahx-Ub-VS probe labelling (fragment/DMSO); higher = less target engagement (more negative = stronger competition), active = hit call of the paper (q ≤ 0.05, log2 ratio ≤ -1)
Settings in all cases: compound concentration: 200 uM; treatment time: 3 h
ALG13 = target: T1, ALG13 (UniProt Q9NP73)
T1 sequence (whole entry): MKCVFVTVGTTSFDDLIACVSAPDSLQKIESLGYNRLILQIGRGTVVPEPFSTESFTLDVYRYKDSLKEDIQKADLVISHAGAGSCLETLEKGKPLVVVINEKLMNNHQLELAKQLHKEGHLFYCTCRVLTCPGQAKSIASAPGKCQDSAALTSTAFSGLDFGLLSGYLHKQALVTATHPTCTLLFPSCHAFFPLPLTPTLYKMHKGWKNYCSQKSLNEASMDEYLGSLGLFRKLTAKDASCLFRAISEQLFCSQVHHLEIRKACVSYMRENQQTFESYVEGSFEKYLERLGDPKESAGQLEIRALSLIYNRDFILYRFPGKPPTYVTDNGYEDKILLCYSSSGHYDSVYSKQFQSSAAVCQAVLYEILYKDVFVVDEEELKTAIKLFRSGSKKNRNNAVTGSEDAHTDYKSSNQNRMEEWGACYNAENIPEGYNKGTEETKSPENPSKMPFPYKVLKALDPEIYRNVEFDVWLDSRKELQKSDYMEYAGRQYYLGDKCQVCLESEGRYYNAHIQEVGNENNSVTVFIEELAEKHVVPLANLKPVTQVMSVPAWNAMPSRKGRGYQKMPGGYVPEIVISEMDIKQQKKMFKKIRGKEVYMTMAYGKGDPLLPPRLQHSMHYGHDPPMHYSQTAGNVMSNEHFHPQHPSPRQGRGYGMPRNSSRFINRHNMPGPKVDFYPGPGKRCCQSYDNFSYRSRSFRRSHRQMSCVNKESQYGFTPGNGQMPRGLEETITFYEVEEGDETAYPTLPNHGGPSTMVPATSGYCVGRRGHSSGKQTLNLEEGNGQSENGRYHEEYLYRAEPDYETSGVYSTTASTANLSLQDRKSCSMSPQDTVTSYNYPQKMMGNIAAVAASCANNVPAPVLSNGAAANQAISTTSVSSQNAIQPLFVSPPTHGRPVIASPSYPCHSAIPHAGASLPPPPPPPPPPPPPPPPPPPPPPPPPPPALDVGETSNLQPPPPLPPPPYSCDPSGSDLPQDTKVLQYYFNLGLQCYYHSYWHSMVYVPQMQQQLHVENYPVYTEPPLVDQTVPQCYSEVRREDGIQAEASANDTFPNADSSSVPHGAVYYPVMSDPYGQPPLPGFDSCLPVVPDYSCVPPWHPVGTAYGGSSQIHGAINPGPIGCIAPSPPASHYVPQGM
Outline: (§1)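 HEK293T lysate (495 µg per sample, in Tris/CHAPS/IGEPAL buffer with protease inhibitors) was exposed in triplicate for 3 h to fragment at 200 µM or to vehicle, then to Biotin-Ahx-Ub-VS at 0.5 µM final for 1 h. Labelled DUBs were enriched on NeutrAvidin, digested with LysC and trypsin, and analysed by diaPASEF LC-MS/MS. Spectronaut label-free quantities were normalised to the global median, and values are average log2 ratios of fragment over vehicle from an unpaired t-test. Only proteins with ≥2 unique peptides were used.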

ATXN3 = ATXN3 (UniProt P54252)
Outline: as §1

BAP1 = target: T2, BAP1 (UniProt Q92560)
T2 sequence (whole entry): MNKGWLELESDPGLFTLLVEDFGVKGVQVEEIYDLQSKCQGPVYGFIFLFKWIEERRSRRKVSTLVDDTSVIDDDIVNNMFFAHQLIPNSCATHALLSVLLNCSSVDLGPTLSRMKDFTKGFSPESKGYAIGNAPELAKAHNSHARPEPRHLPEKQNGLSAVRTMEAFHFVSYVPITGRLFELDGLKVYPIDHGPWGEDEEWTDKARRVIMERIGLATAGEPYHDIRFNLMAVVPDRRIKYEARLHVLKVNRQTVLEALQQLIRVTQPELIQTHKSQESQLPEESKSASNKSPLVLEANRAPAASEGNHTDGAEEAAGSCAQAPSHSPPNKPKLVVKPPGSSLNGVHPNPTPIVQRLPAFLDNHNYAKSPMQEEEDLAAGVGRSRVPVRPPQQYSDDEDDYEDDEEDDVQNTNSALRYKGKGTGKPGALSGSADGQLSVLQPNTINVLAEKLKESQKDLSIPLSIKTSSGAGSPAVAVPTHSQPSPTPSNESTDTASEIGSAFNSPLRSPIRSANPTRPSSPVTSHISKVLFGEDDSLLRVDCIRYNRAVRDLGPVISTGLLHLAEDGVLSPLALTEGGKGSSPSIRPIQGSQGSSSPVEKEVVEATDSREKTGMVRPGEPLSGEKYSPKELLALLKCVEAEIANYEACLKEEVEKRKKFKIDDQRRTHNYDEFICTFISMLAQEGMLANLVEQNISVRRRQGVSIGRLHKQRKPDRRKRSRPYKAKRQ
Outline: as §1

EIF3F = EIF3F (UniProt O00303)
Outline: as §1

EIF3H = EIF3H (UniProt O15372)
Outline: as §1

FAM105A = target: T3, FAM105A (UniProt Q9NUU6)
T3 sequence (whole entry): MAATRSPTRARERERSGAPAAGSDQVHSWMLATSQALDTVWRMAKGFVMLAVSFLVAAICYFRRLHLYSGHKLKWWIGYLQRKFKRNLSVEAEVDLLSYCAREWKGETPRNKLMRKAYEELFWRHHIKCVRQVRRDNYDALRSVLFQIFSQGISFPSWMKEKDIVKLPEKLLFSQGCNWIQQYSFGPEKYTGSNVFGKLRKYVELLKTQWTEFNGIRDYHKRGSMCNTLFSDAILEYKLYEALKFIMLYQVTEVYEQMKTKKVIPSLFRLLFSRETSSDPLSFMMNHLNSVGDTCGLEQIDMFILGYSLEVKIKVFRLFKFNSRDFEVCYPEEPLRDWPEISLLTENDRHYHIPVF
Outline: as §1

OTUB1 = OTUB1 (UniProt Q96FW1)
Outline: as §1

OTUD4 = target: T4, OTUD4 (UniProt Q01804)
T4 sequence (whole entry): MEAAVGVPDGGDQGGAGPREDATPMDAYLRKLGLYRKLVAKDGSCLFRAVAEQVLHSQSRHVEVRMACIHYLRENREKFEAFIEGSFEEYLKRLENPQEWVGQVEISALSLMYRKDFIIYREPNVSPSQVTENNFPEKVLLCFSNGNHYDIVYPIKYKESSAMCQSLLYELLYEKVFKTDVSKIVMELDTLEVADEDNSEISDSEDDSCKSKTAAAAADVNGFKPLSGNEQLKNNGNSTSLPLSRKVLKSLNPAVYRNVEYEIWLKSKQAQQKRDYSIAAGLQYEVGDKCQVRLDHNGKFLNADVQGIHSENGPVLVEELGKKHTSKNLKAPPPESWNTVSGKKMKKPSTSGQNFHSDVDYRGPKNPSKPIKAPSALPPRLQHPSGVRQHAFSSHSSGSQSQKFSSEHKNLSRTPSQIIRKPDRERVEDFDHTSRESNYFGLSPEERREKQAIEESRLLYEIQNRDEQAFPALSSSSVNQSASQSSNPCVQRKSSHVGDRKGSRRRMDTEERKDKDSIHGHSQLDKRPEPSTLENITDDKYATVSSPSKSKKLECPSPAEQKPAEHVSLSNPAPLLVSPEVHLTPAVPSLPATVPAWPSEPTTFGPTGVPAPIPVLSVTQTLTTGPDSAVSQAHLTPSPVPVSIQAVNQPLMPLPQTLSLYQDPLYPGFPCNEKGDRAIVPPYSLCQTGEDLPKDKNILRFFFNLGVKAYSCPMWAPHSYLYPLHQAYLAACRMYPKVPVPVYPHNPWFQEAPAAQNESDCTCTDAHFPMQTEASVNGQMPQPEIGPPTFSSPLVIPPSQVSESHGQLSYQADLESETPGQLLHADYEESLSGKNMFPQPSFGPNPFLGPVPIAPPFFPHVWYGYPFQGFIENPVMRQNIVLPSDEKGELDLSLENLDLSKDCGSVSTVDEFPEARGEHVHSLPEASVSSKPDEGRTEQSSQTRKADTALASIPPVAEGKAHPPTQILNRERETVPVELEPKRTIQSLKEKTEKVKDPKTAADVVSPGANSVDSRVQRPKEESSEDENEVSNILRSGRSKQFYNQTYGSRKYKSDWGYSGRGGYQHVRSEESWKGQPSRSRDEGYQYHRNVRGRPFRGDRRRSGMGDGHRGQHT
Outline: as §1

OTUD5 = target: T5, OTUD5 (UniProt Q96G74)
T5 sequence (whole entry): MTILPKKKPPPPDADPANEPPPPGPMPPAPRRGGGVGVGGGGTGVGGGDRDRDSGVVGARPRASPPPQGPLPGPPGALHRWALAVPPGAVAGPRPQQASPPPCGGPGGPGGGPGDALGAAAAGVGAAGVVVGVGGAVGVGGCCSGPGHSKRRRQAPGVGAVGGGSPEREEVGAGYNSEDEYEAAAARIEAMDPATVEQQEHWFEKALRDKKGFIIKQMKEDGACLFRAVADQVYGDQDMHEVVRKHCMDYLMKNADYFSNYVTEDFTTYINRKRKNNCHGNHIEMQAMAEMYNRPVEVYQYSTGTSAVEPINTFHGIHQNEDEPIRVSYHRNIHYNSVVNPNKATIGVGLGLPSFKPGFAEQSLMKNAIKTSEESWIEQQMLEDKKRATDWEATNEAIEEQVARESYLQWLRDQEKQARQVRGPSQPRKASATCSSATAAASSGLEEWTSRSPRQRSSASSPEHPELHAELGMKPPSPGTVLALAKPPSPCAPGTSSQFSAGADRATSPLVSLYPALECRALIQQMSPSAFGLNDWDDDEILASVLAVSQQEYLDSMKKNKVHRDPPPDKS
Outline: as §1

Measured: log2 ratio of Biotin-Ahx-Ub-VS probe labelling

OTUB1, sequence (Q96FW1 whole entry): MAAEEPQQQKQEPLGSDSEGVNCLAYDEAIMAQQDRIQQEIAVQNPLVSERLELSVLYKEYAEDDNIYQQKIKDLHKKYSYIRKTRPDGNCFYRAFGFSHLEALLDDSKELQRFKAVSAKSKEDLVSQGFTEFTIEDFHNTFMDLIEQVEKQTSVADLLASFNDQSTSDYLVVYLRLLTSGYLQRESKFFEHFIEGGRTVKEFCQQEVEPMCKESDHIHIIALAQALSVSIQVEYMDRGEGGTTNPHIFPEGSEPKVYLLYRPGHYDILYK
EIF3F, sequence (O00303 whole entry): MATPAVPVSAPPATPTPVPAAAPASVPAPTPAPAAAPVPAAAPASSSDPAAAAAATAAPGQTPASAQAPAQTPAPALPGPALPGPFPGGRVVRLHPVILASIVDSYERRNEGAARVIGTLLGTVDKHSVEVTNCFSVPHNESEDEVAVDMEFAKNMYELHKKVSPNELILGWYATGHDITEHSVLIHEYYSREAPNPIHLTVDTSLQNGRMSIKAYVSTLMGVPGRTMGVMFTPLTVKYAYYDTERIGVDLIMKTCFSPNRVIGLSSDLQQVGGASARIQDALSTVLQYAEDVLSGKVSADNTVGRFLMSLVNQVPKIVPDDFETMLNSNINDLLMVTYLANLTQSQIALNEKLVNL
EIF3H, sequence (O15372 whole entry): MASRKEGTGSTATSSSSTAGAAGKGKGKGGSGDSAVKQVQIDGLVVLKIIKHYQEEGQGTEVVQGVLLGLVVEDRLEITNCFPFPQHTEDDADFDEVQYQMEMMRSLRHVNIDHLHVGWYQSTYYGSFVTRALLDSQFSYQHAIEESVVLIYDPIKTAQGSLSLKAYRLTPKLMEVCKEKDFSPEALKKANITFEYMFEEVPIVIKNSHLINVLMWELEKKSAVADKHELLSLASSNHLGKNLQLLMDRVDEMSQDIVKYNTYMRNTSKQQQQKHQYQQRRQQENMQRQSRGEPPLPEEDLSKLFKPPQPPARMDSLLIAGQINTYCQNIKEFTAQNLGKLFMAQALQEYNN
ATXN3, sequence (P54252 whole entry): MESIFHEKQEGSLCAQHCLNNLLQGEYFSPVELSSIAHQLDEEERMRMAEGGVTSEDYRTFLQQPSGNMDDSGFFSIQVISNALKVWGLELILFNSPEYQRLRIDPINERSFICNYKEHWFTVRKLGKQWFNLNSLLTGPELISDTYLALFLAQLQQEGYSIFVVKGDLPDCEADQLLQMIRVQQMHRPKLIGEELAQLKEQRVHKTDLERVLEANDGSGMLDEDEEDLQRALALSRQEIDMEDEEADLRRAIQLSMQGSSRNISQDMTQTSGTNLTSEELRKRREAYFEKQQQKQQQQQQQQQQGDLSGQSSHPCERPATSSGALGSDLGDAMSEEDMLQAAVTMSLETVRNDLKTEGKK

Cc1ccc(N(C(=O)CCl)C2C=CS(=O)(=O)C2)cc1 (centres undefined)
inactive: ALG13 -0.425 | ATXN3 0.116 | BAP1 -0.0645 | EIF3F -0.128 | EIF3H -0.276 | FAM105A 0.167 | OTUB1 -0.0537 | OTUD4 0.0564 | OTUD5 -0.00864
